Key:
Settings in all cases: concentration: 1 μM, replicates: in singlicate; n = 1
[1] = test system: T1, BIKE
T1 construct: gene BMP2K

[2] = test system: BLK
[3] = test system: BMPR1A
[4] = test system: BMPR1B
[5] = test system: BMPR2
[6] = test system: BMX
[7] = test system: BRAF
[8] = test system: T2, BRK
T2 construct: gene PTK6

[9] = test system: BRSK1
[10] = test system: BRSK2
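Also: KINOMEscan kinase panel screen.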

| Structure (SMILES) | %Inh [1] [%] | %Inh [2] [%] | %Inh [3] [%] | %Inh [4] [%] | %Inh [5] [%] | %Inh [6] [%] | %Inh [7] [%] | %Inh [8] [%] | %Inh [9] [%] | %Inh [10] [%] |
| --- | --- | --- | --- | --- | --- | --- | --- | --- | --- | --- |
| COc1ccc(Nc2nccc(N3CCC(NC(=O)C(C)c4ccc(Cl)cc4)CC3)n2)cc1 (centres unmarked) [GSK1379812] | 36 | 5 | 0 | 0 | 7 | 28 | 0 | 0 | 0 | 13 |
| CCn1c(-c2c(N)noc2C)nc2cnccc21 [SB-737856] | 22 | 0 | 0 | 0 | 3 | 0 | 0 | 0 | 6 | 0 |
| Cc1ccc(-c2nc(Nc3ccncc3)c3ccccc3n2)s1 [GSK189015] | 37 | 29 | 0 | 0 | 0 | 23 | 6 | 4 | 20 | 0 |
| CNc1nc(-c2ccc3c(N)n[nH]c3c2)cc(N2C[C@@H](C(=O)Nc3ccccc3)CC[C@H]2C)n1 [GSK2298859] | 36 | 0 | 0 | 0 | 0 | 15 | 0 | 9 | 0 | 21 |
| c1ccc(-c2ccnc3[nH]ccc23)cc1 [SB-693578] | 0 | 4 | 1 | 0 | 47 | 0 | 4 | 14 | 0 | 100 |
| CCc1ccc(-c2ccc3c(c2)-c2n[nH]cc2S(=O)(=O)N3C)cc1 | 12 | 9 | 0 | 0 | 0 | 0 | 0 | 0 | 0 | 4 |
| Cn1cncc1-c1cc2c(Nc3ccc(OCc4ccccc4)cc3)ncnc2cn1 [GW281179] | 4 | 27 | 13 | 0 | 8 | 1 | 0 | 19 | 0 | 2 |
| NS(=O)(=O)c1cccc(N/C=C2\C(=O)Nc3ccc(S(=O)(=O)Cc4c(Cl)cccc4Cl)cc32)c1 [GSK398099] | 0 | 0 | 0 | 0 | 8 | 0 | 0 | 2 | 0 | 0 |
| COc1ccc(CSc2nnc(-c3ccc4ncsc4c3)o2)cc1C(F)(F)F | 0 | 0 | 17 | 0 | 0 | 0 | 0 | 0 | 0 | 0 |
| COc1ccc(-c2coc3ccc(-c4nnc(C)o4)cc23)cc1 | 0 | 3 | 18 | 0 | 0 | 0 | 0 | 0 | 0 | 100 |
| O=C(Nc1n[nH]c2nc(-c3cccs3)c(Br)cc12)C1CC1 [SB-735297] | 26 | 0 | 0 | 0 | 26 | 9 | 0 | 0 | 66 | 53 |
| CS(=O)(=O)CCNCc1nc(-c2ccc3ncnc(Nc4ccc5c(cnn5Cc5ccccc5)c4)c3c2)cs1.Cl.Cl [GW569716] | 0 | 38 | 0 | 0 | 16 | 2 | 0 | 17 | 0 | 0 |
| COC(=O)C(NC(=O)NC1CCN(c2ccnc(Nc3ccc(F)cc3)n2)C1)c1ccccc1 (centres unmarked) [GSK1379712] | 8 | 0 | 0 | 0 | 17 | 3 | 9 | 2 | 12 | 0 |
| CC(=O)c1cccc(NC(=O)NC2CCN(c3ccnc(Nc4ccc(F)cc4)n3)C2)c1 (centres unmarked) [GSK1379710] | 25 | 0 | 0 | 0 | 10 | 16 | 0 | 4 | 6 | 0 |
| COc1ccc2cc(-c3nc(-c4ccccc4C(C)C)[nH]c3-c3ccncc3)ccc2c1 [SB-660566] | 0 | 0 | 17 | 0 | 5 | 0 | 6 | 22 | 4 | 10 |
| CCn1c(-c2ccccc2)nc2cnccc21 [SB-733416] | 28 | 0 | 0 | 0 | 10 | 0 | 49 | 27 | 0 | 1 |
| Cc1cnc(N)c(/C=C/c2cncc(C(=O)NCCc3ccc(Cl)cc3Cl)c2)c1.Cl [GSK190937] | 23 | 3 | 0 | 0 | 0 | 19 | 1 | 7 | 0 | 0 |
| O=c1cc(N2CCOCC2)nc2n(Cc3cccc(Cl)c3Cl)c3ccccc3n12 [GSK2299009] | 38 | 50 | 2 | 0 | 0 | 1 | 0 | 17 | 8 | 22 |
| COc1ccc(Nc2nccc(NCCNC(=O)Nc3cc(C)ccc3C)n2)cc1 [GSK1379899] | 28 | 36 | 0 | 0 | 0 | 0 | 4 | 0 | 4 | 7 |
| COc1cccc(C2=C(Nc3cc(Cl)c(O)c(Cl)c3)C(=O)NC2=O)c1 [SB-390767] | 21 | 0 | 0 | 0 | 1 | 13 | 0 | 18 | 7 | 0 |
| CS(=O)(=O)Cc1ccc(Nc2nccc(-c3c(-c4cccc(NC(=O)C5CCCCC5)c4)nn4ncccc34)n2)cc1 [GSK350559] | 1 | 0 | 0 | 19 | 24 | 37 | 20 | 2 | 0 | 0 |

| Structure (SMILES) | %Inh [1] [%] | %Inh [2] [%] | %Inh [3] [%] | %Inh [4] [%] | %Inh [5] [%] | %Inh [6] [%] | %Inh [7] [%] | %Inh [8] [%] | %Inh [9] [%] | %Inh [10] [%] |
| --- | --- | --- | --- | --- | --- | --- | --- | --- | --- | --- |
| COc1ccc(CSc2nnc(-c3ccc4c(c3)CCO4)o2)cc1 | 0 | 0 | 0 | 0 | 0 | 0 | 0 | 0 | 0 | 0 |
| Cl.Cl.Cl.N#Cc1ccc(CCNc2nccc(-c3cccc(CN4CCNCC4)c3)n2)cc1 [GSK2137462] | 25 | 0 | 0 | 0 | 0 | 12 | 0 | 8 | 0 | 2 |
| COC(=O)C(Cc1ccccc1)NC(=O)NC1CCN(c2ccnc(Nc3ccc(F)cc3)n2)C1 (centres unmarked) [GSK1379714] | 17 | 10 | 0 | 0 | 22 | 29 | 0 | 12 | 0 | 0 |
| COc1ccc(CSc2nnc(-c3ccc4nccn4c3)o2)cc1C(F)(F)F | 18 | 1 | 0 | 21 | 3 | 0 | 9 | 0 | 14 | 3 |
| CNc1cc(-c2ccc3c(N)n[nH]c3c2)nc(N)n1 [GSK2224810] | 74 | 0 | 16 | 78 | 5 | 15 | 0 | 6 | 2 | 0 |
| O=C1NC(=O)C(c2ccc(Cl)cc2)=C1Nc1ccc(O)cc1 [SB-340867] | 4 | 0 | 0 | 0 | 0 | 21 | 0 | 0 | 0 | 0 |
| CC[C@@H]1CO[C@H](C(=O)Nc2ccccc2)CN1c1cc(-c2ccc3c(N)n[nH]c3c2)nc(NC)n1 [GSK2376236] | 15 | 0 | 0 | 0 | 0 | 41 | 0 | 7 | 0 | 1 |
| Nc1ncnc2occ(-c3ccc4c(c3)CCN4C(=O)Cc3cc(F)ccc3F)c12 [GSK2645446] | 17 | 14 | 0 | 0 | 8 | 12 | 4 | 8 | 12 | 0 |
| CC(=O)c1c(C)c2cnc(Nc3ccc(N4CCNCC4)cn3)nc2n(C2CCCC2)c1=O | 0 | 0 | 15 | 0 | 0 | 0 | 0 | 0 | 0 | 0 |
| Cc1ccc(NC(=O)Nc2ccc(Cl)cc2)cc1-c1ccc(C(=O)Nc2ccncc2)cc1 [GSK1398472] | 18 | 21 | 0 | 0 | 0 | 15 | 43 | 30 | 0 | 0 |
| COc1cccc(NC(=O)Nc2ccc(C)c(-c3ccc(C(=O)Nc4ccncc4)cc3)c2)c1 [GSK1398474] | 26 | 40 | 0 | 0 | 0 | 18 | 30 | 0 | 12 | 96.2 |
| Cc1ccccc1Cn1ccn2c(=O)cc(N3CCOCC3)nc12 [GSK2269905] | 16 | 10 | 0 | 0 | 0 | 3 | 0 | 22 | 0 | 98.6 |
| O=C(Nc1n[nH]c2nc(-c3cccs3)c(Br)cc12)C1CCCC1 [SB-743341] | 12 | 0 | 28 | 19 | 46 | 14 | 7 | 12 | 63 | 66 |
| CSc1ccc(-c2nc3n(c2-c2ccncc2)CCC3)cc1 [SKF-105561] | 16 | 4 | 0 | 6 | 1 | 0 | 7 | 1 | 0 | 0 |
| Fc1ccc(-c2nn3cccc(F)c3c2-c2ccncc2)cc1 [GW475620] | 34 | 20 | 24 | 0 | 0 | 8 | 29 | 11 | 0 | 0 |
| CC(C)c1ccc(O)cc1Nc1ccnc2ccc(C(F)(F)F)cc12 [GW482059] | 13 | 30 | 0 | 0 | 0 | 0 | 0 | 0 | 1 | 5 |
| COc1ccc(Nc2nccc(N3CCC(NC(=O)C(C)c4ccc(Cl)cc4)C3)n2)cc1 (centres unmarked) [GSK1379735] | 25 | 33 | 19 | 0 | 4 | 27 | 0 | 0 | 7 | 0 |
| Cc1c(Cn2c(C)c(C)n3c(=O)cc(N4CCOCC4)nc23)cccc1C(F)(F)F [GSK2328680] | 2 | 29 | 6 | 0 | 5 | 14 | 0 | 6 | 0 | 0 |
| COc1cc2ncnc(Nc3cccc(Br)c3)c2cc1OC.Cl [GI230329] | 19 | 79 | 0 | 0 | 0 | 10 | 0 | 10 | 20 | 14 |
| O=c1cc(N2CCOCC2)nc2n(Cc3ccccc3F)ccn12 [GSK2297428] | 0 | 21 | 0 | 0 | 0 | 13 | 0 | 36 | 0 | 100 |
